Reference: PubChem BioAssay (EPA / NIEHS)
Where “and” joins values, the source holds several entries; their conditions need not be identical. Equal entries are not always repeated. Calls of active or inactive are those of the source. How the source made its calls: active means hit-call score of the fitted dose curve at least 0.9, where 1 is the maximum; inactive means score below 0.9. Peptide text beside a SMILES is read from it.

test system: not listed separately; assay: CCTE_Mundy_HCI_Cortical_Synap_Neur_Matur_CellBodySpotCount: CCTE's Synaptogenesis and Neurite Maturation Assay in rat cortical cells for Cell Body Spot Count, Mundy Lab (AID 2284223); conditions: not given
Outline: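 Read-out: cell body-associated synaptophysin puncta per neuron, imaged after MAP2, synaptophysin and Hoechst staining. Rat cortical cells, AraC DIV 5, chemical dosing DIV 7, fixation DIV 12. Activity fitted in positive direction relative to DMSO baseline.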

Row | SMILES | outcome
1 | CCCCNS(=O)(=O)c1ccccc1 | inactive
2 | Cc1c(C(=O)c2c[nH]n(C)c2=O)ccc(S(C)(=O)=O)c1C1=NOCC1 | inactive
3 | Cc1noc(NS(=O)(=O)c2ccc(N)cc2)c1C | inactive
4 | COC(=O)[C@H](Cc1ccccc1)NC(=O)[C@@H](N)CC(=O)O (H-Asp-Phe-OMe) | inactive

read-out: not listed separately; assay: BSK_BT_PBMCCytotoxicity: PBMC Cytotoxicity Assessment in the BioMAP Diversity Plus: BT Assay (AID 2284225); conditions: primary human B cells with PBMC;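 further: PBMC viability measured by Alamar Blue dye reduction fluorescence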
Outline: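 Primary human co-culture of B cells and PBMC, pre-dosed 1 h then activated with SEB and TSST-1. Cytotoxicity is taken from Alamar Blue dye reduction, added for 6 h at the end of a 90 h incubation.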

Row | SMILES | outcome | AC50
5 | CCOC(=O)C1=NOC(c2ccccc2)(c2ccccc2)C1 | inactive | –
6 | CC1(C)CC(O)CC(C)(C)N1[O] | inactive | –
7 | CCCCCCOC(=O)CCCCC(=O)OCCCCCC | inactive | –
8 | C=CC(=O)OCC(C)OCC(C)OCC(C)OC(=O)C=C (stereo not drawn) | – | 13.1 µM (active)
9 | CC(C)CCCCCOC(=O)CS | inactive | –
10 | CCCCCCC=O | inactive | –
11 | CCCCCCCCC(CO)CCCCCC (stereo not drawn) | inactive | –
12 | CCCCCCCO | inactive | –
13 | CCOC(=O)/C=C\C(=O)OCC | inactive | –
14 | CCOC(=O)C1=NN(c2ccc(Cl)cc2Cl)C(C)(C(=O)OCC)C1 (stereo not drawn) | inactive | –
15 | Fc1ccc(Br)cc1 | inactive | –
16 | C=CC(=O)OCCCCCCOC(=O)C=C | – | 14.3 µM (active)
17 | C=CCCCCCCCCC=O | inactive | –
18 | CC(c1cc(C(C)(C)C)cc(C(C)(C)C)c1O)c1cc(C(C)(C)C)cc(C(C)(C)C)c1O | – | 30.2 µM (active)
19 | CCc1cccc(C)c1N(C(=O)CS(=O)(=O)O)C(C)COC (stereo not drawn) | inactive | –
20 | CCN1CN(CC)CN(CC)C1 | inactive | –
21 | COc1ccc(C(=O)/C(Br)=C\C(=O)O)cc1 | – | 27.6 µM (active) and 25.4 µM (active)
22 | CC=C(C)C=CC=C(C)C | – | 19.9 µM (active)
23 | CC/C=C\C/C=C\C/C=C\CCCCCCCC(=O)OC | – | 17.4 µM (active)
24 | CC(Cl)COP(=O)(OCC(C)Cl)OCC(C)Cl (stereo not drawn) | inactive | –
25 | O=C(O)C(F)(F)C(F)(F)C(F)(F)C(F)(F)C(=O)O | inactive | –
26 | C[N+](C)(C)CCCNS(=O)(=O)C(F)(F)C(F)(F)C(F)(F)C(F)(F)C(F)(F)C(F)(F)C(F)(F)C(F)(F)F | inactive | –

read-out: Secreted IgG (sIgG), gene 3500; assay: BSK_BT_sIgG: BioMAP Diversity Plus: BT Assay for Secreted IgG (sIgG) Biomarker Activity (AID 2284226); conditions: primary human B cells with PBMC
Outline: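 Human B cell/PBMC co-culture; compound exposure 24 h; sIgG by ELISA; gain-of-signal fit vs DMSO baseline.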

Row | SMILES | AC50 | outcome
27 | CCOC(=O)C1=NOC(c2ccccc2)(c2ccccc2)C1 | 20 µM (active) | –
28 | CC1(C)CC(O)CC(C)(C)N1[O] | – | inactive
29 | CCCCCCOC(=O)CCCCC(=O)OCCCCCC | – | inactive
30 | C=CC(=O)OCC(C)OCC(C)OCC(C)OC(=O)C=C (stereo not drawn) | 3.06 µM (active) | –
31 | CC(C)CCCCCOC(=O)CS | – | inactive
32 | CCCCCCC=O | – | inactive
33 | CCCCCCCCC(CO)CCCCCC (stereo not drawn) | 33.7 µM (active) | –
34 | CCCCCCCO | – | inactive
35 | CCOC(=O)/C=C\C(=O)OCC | – | inactive
36 | CCOC(=O)C1=NN(c2ccc(Cl)cc2Cl)C(C)(C(=O)OCC)C1 (stereo not drawn) | 20 µM (active) | –
37 | Fc1ccc(Br)cc1 | – | inactive
38 | C=CC(=O)OCCCCCCOC(=O)C=C | 5.85 µM (active) | –
39 | C=CCCCCCCCCC=O | – | inactive
40 | CC(c1cc(C(C)(C)C)cc(C(C)(C)C)c1O)c1cc(C(C)(C)C)cc(C(C)(C)C)c1O | 5.95 µM (active) | –
41 | CCc1cccc(C)c1N(C(=O)CS(=O)(=O)O)C(C)COC (stereo not drawn) | – | inactive
42 | CCN1CN(CC)CN(CC)C1 | – | inactive
43 | COc1ccc(C(=O)/C(Br)=C\C(=O)O)cc1 | 6.83 µM (active) and 8.75 µM (active) | –
44 | CC=C(C)C=CC=C(C)C | 12.3 µM (active) | –
45 | CC/C=C\C/C=C\C/C=C\CCCCCCCC(=O)OC | 5.15 µM (active) | –
46 | CC(Cl)COP(=O)(OCC(C)Cl)OCC(C)Cl (stereo not drawn) | – | inactive
47 | O=C(O)C(F)(F)C(F)(F)C(F)(F)C(F)(F)C(=O)O | – | inactive
48 | C[N+](C)(C)CCCNS(=O)(=O)C(F)(F)C(F)(F)C(F)(F)C(F)(F)C(F)(F)C(F)(F)C(F)(F)C(F)(F)F | 52.4 µM (active) and 52.6 µM (active) | –
